What was measured:
Type in all cases: functional
[1] = system: Plasmodium falciparum; assay: GSK_TCMDC: Inhibition of Plasmodium falciparum 3D7 in whole red blood cells, using parasite LDH activity as an index of growth. Test compounds present at 2uM
[2] = system: Plasmodium falciparum; assay: GSK_TCMDC: Inhibition of Plasmodium falciparum Dd2 in whole red blood cells, using parasite LDH activity as an index of growth. Test compounds present at 2uM
[3] = system: HepG2; assay: GSK_TCMDC: Percent inhibition of human HepG2 cell line. Test compounds present at 10uM.

SMILES: CC1CNC(c2ccc(NC(=O)c3ccc(C(=O)Nc4ccc(C5=NC(C)CN5)cc4)cc3)cc2)=N1.CS(=O)(=O)O (stereo unspecified)
- Inhibition [1]: 99%
- Inhibition [2]: 100%
- Inhibition [3]: 15%

SMILES: Cl.Clc1ccc(OC2CCC(Cn3ccnc3)(c3ccc(Cl)cc3Cl)CC2)c(Cl)c1 (stereo unspecified)
- Inhibition [1]: 98%
- Inhibition [2]: 86%
- Inhibition [3]: 4%

SMILES: Cc1c(S(=O)(=O)Nc2ccc3nccc(N4CC(C)NC(C)C4)c3c2)sc2ccc(Cl)cc12.Cl (stereo unspecified)
- Inhibition [1]: 92%
- Inhibition [2]: 0%
- Inhibition [3]: 0%

SMILES: Nc1cc(/C=C/c2ccc([N+](=O)[O-])o2)nc2ccccc12
- Inhibition [1]: 93%
- Inhibition [2]: 81%
- Inhibition [3]: 100%

SMILES: CC[C@H](NC(=O)c1c(N)c(-c2sccc2Cl)nc2ccccc12)c1ccccc1
- Inhibition [1]: 99%
- Inhibition [2]: 92%
- Inhibition [3]: 0%

SMILES: COc1cc(OC)c(NC(=O)COc2ccc(C)cc2)cc1Cl
- Inhibition [1]: 86%
- Inhibition [2]: 90%
- Inhibition [3]: 0%

SMILES: O=C(NC1CCCCC1)N(Cc1cccc(-c2ccc(CNCc3ccc4c(c3)OCO4)cc2)c1)C1CCN(Cc2ccccc2)CC1.O=C(O)C(F)(F)F
- Inhibition [1]: 92%
- Inhibition [2]: 59%
- Inhibition [3]: 13%

SMILES: O=C(CSc1nnc(O)n1Cc1ccccc1)Nc1ccccc1-c1ccccc1
- Inhibition [1]: 89%
- Inhibition [2]: 36%
- Inhibition [3]: 0%

SMILES: CCn1c(SCc2ccccc2)nc2c1c(=O)[nH]c(=O)n2C
- Inhibition [1]: 96%
- Inhibition [2]: 30%
- Inhibition [3]: 1%

SMILES: Cl.OC(CN1CCN(c2cccc(Cl)c2)CC1)C(c1ccccc1)c1ccccc1 (stereo unspecified)
- Inhibition [1]: 85%
- Inhibition [2]: 4%
- Inhibition [3]: 0%

SMILES: COc1cc(CNC2Cc3ccccc3C2)ccc1Oc1ccc2nc[nH]c2c1.O=C(O)C(F)(F)F
- Inhibition [1]: 98%
- Inhibition [2]: 50%
- Inhibition [3]: 30%

SMILES: COc1ccc(C2=C(Nc3ccc4oc5ccccc5c4c3)c3ccccc3C2=O)cc1
- Inhibition [1]: 93%
- Inhibition [2]: 92%
- Inhibition [3]: 9%

SMILES: CC(CNc1nc(NCC(c2ccccc2)c2ccccc2)c2nc[nH]c2n1)c1ccccc1 (stereo unspecified)
- Inhibition [1]: 93%
- Inhibition [2]: 24%
- Inhibition [3]: 5%

SMILES: CN1CCC(N2CCN(CCOc3cc(NC(=O)/C=C/c4ccccc4Cl)ccc3Br)CC2)CC1.O=C(O)C(=O)O
- Inhibition [1]: 100%
- Inhibition [2]: 99%
- Inhibition [3]: 36%

SMILES: COc1ccc2ncc(C)c(CCN3CCC(NCc4ccc5c(n4)NC(=O)CS5)CC3)c2c1.Cl
- Inhibition [1]: 100%
- Inhibition [2]: 53%
- Inhibition [3]: 14%

SMILES: COc1ccc(NC(=O)[C@H](CC(C)C)Nc2cc(C)nc(NCCc3ccccc3OC)n2)cc1.O=C(O)C(F)(F)F
- Inhibition [1]: 99%
- Inhibition [2]: 68%
- Inhibition [3]: 9%

SMILES: N#Cc1cccc(Nc2ncc3c(-c4cccc(NC(=O)Cc5cccc(Cl)c5)c4)c[nH]c3n2)c1.O=C(O)C(F)(F)F
- Inhibition [1]: 100%
- Inhibition [2]: 95%
- Inhibition [3]: 0%

SMILES: Cc1noc(C)c1-c1ccc2c(Nc3ccccc3C(C)(C)C)c(C(=O)NCc3cccc4ccccc34)cnc2c1.Cl
- Inhibition [1]: 96%
- Inhibition [2]: 64%
- Inhibition [3]: 4%

SMILES: COC(=O)c1cccc(N2CCN(CCCNC(=O)/C(=C/C=C/c3cc4cc(Cl)c(Cl)cc4[nH]3)OC)CC2)c1.Cl
- Inhibition [1]: 100%
- Inhibition [2]: 59%
- Inhibition [3]: 38%

SMILES: Fc1cccc(COc2ccc(-n3ccc4c(NCCCn5ccnc5)ncnc43)cc2Cl)n1
- Inhibition [1]: 87%
- Inhibition [2]: 29%
- Inhibition [3]: 14%

SMILES: CC1(CCCCN2CCC(Cc3ccccc3)CC2)C(=O)Nc2ccccc21.Cl (stereo unspecified)
- Inhibition [1]: 100%
- Inhibition [2]: 28%
- Inhibition [3]: 66%

SMILES: Cc1cc(NCCC(=O)Nc2ccccc2)nc(NCCc2cccs2)n1.O=C(O)C(F)(F)F
- Inhibition [1]: 99%
- Inhibition [2]: 20%
- Inhibition [3]: 26%

SMILES: COc1ccccc1C1CC(c2ccccc2)=NN1C(=O)c1ccco1 (stereo unspecified)
- Inhibition [1]: 97%
- Inhibition [2]: 95%
- Inhibition [3]: 12%

SMILES: COc1ccc(NC(=O)N2CCN(CCCCCNC(=O)/C=C/c3ccc(C(F)(F)F)cc3)CC2)cc1Cl
- Inhibition [1]: 94%
- Inhibition [2]: 0%
- Inhibition [3]: 25%

SMILES: CC(C)NCc1cccc(-c2ccc(-c3nc4cc(C(F)(F)F)ccc4[nH]3)cc2)c1.O=C(O)C(F)(F)F
- Inhibition [1]: 99%
- Inhibition [2]: 96%
- Inhibition [3]: 7%

SMILES: Cc1ccc(NC(=O)NCCCCCN2CCC(c3c[nH]c4ccccc34)CC2)cc1I
- Inhibition [1]: 94%
- Inhibition [2]: 5%
- Inhibition [3]: 96%

SMILES: O=C(NCCOc1ccccc1)[C@H](Cc1ccccc1)Nc1ccnc(NCC2CCCCC2)n1.O=C(O)C(F)(F)F
- Inhibition [1]: 96%
- Inhibition [2]: 73%
- Inhibition [3]: 80%

SMILES: COc1cc2nc(N3CCN(C(=O)c4cccc(I)c4)CC3)nc(N)c2cc1OC
- Inhibition [1]: 88%
- Inhibition [2]: 26%
- Inhibition [3]: 11%

SMILES: Cc1cc(C=C(P(=O)(OC(C)C)OC(C)C)P(=O)(OC(C)C)OC(C)C)c2ccccc2c1O
- Inhibition [1]: 85%
- Inhibition [2]: 54%
- Inhibition [3]: 15%

SMILES: Oc1c(C(Nc2nc3ccccc3s2)c2ccc(OC(F)F)cc2)ccc2cccnc12 (stereo unspecified)
- Inhibition [1]: 92%
- Inhibition [2]: 85%
- Inhibition [3]: 62%

SMILES: CCCc1ccc(S(=O)(=O)NC2CCN(C(=O)Nc3ccc(I)cc3)CC2)cc1
- Inhibition [1]: 97%
- Inhibition [2]: 0%
- Inhibition [3]: 8%

SMILES: CC(C)C[C@@H](C(=O)N[C@@H](CCCCNC(=O)OCc1ccccc1)C(=O)Nc1nccs1)[C@H](C)N(O)C=O
- Inhibition [1]: 99%
- Inhibition [2]: 98%
- Inhibition [3]: 0%

SMILES: Cc1ccc(NC(=O)C2CCC2)cc1-c1ccc(C(=O)NCC2CC2)cc1
- Inhibition [1]: 98%
- Inhibition [2]: 3%
- Inhibition [3]: 13%

SMILES: COc1ccc(C(=O)CCC(=O)N(Cc2ccc(-c3ccc(CNCCc4ccc(S(C)(=O)=O)cc4)cn3)cc2)C(C)CN(C)C)cc1F.O=C(O)C(F)(F)F (stereo unspecified)
- Inhibition [1]: 98%
- Inhibition [2]: 85%
- Inhibition [3]: 13%

SMILES: CO/C(=C\C=C\c1cc2cc(Cl)c(Cl)cc2[nH]1)C(=O)NC1CCN(CCCc2ccccc2)CC1
- Inhibition [1]: 93%
- Inhibition [2]: 75%
- Inhibition [3]: 59%

SMILES: Cl.O=C(Nc1ccccc1)c1cccc(Nc2nccc(Nc3ccc(Oc4ccccc4)cc3)n2)c1
- Inhibition [1]: 98%
- Inhibition [2]: 11%
- Inhibition [3]: 6%

SMILES: O=C1c2ccccc2C(=O)N1CCOc1c(Br)cc(Br)cc1CNCCCNc1cc(=O)c2ccccc2[nH]1
- Inhibition [1]: 92%
- Inhibition [2]: 12%
- Inhibition [3]: 10%

SMILES: CCCCCC(C)C(C)c1cc(O)c2c(c1)OC(C)(C)CC2(O)c1ccccn1 (stereo unspecified)
- Inhibition [1]: 98%
- Inhibition [2]: 3%
- Inhibition [3]: 0%

SMILES: COc1cccc(CCN(Cc2ccccc2-c2ccc(CNC3CC(C)(C)NC(C)(C)C3)cc2)C(=O)NC2CCCCC2)c1.Cl
- Inhibition [1]: 100%
- Inhibition [2]: 99%
- Inhibition [3]: 97%

SMILES: c1cncc(NCc2ccc(-c3cc4ccncc4cc3OC3CCNCC3)s2)c1
- Inhibition [1]: 100%
- Inhibition [2]: 19%
- Inhibition [3]: 4%

SMILES: O=C(Nc1cccc(-c2csc(-c3nc4ccccc4[nH]3)c2)c1)c1ccoc1
- Inhibition [1]: 96%
- Inhibition [2]: 67%
- Inhibition [3]: 36%

SMILES: Cc1cccc2nc(-c3ccc(-c4cccc(CN5CCN(CCN6CCOCC6)CC5)c4)s3)[nH]c12.O=C(O)C(F)(F)F
- Inhibition [1]: 100%
- Inhibition [2]: 83%
- Inhibition [3]: 33%

SMILES: COc1cc(C(=O)Nc2cccc(-c3nc4ccccc4[nH]3)c2)ccc1OC(C)=O
- Inhibition [1]: 83%
- Inhibition [2]: 37%
- Inhibition [3]: 16%

SMILES: CC(C)c1cc(Oc2c(I)cc(CCNC(=N)N)cc2I)ccc1O.Cl
- Inhibition [1]: 98%
- Inhibition [2]: 54%
- Inhibition [3]: 19%

SMILES: COc1ccc2c(NN=Cc3ccc(N(C)C)cc3)ccnc2c1
- Inhibition [1]: 100%
- Inhibition [2]: 100%
- Inhibition [3]: 12%

SMILES: Cc1ccc(NC(=O)c2ccc(CN3CCCN(Cc4cccc(O)c4)CC3)cc2)cc1F.O=C(O)C(F)(F)F
- Inhibition [1]: 97%
- Inhibition [2]: 31%
- Inhibition [3]: 48%

SMILES: CCc1cc(OC)c(C(=O)NC2CCN(C[C@H](O)c3ccnc4ccc(OC)cc34)CC2)cc1Br
- Inhibition [1]: 98%
- Inhibition [2]: 56%
- Inhibition [3]: 6%

SMILES: CC[C@H]1CN2CCc3cc(OC)c(OC)cc3[C@@H]2C[C@@H]1C[C@H]1NCCc2cc(OC)c(OC)cc21 [EMETINE]
- Inhibition [1]: 100%
- Inhibition [2]: 99%
- Inhibition [3]: 43%

SMILES: CN1CCN(Cc2cccc(Nc3nccc(Nc4ccc(Oc5ccccc5)cc4)n3)c2)CC1
- Inhibition [1]: 97%
- Inhibition [2]: 80%
- Inhibition [3]: 30%

SMILES: CCN1CCC(N(Cc2ccc(-c3ccc(C(F)(F)F)cc3)cc2)C(=O)Cn2c(CCc3cccc(F)c3F)cc(=O)c3cn(C)nc32)CC1.O=C(O)C(O)C(O)C(=O)O
- Inhibition [1]: 95%
- Inhibition [2]: 87%
- Inhibition [3]: 27%

SMILES: Cc1cc2ncn(-c3ccnc(N4CCN(CCCN5CCCC5)CC4)n3)c2cc1C.O=C(O)C(F)(F)F
- Inhibition [1]: 100%
- Inhibition [2]: 49%
- Inhibition [3]: 24%

SMILES: COc1cc2nc(NC3CCN(Cc4ccccc4)CC3)nc(N)c2cc1OC
- Inhibition [1]: 100%
- Inhibition [2]: 30%
- Inhibition [3]: 27%

SMILES: N#Cc1ccc(-c2ccc(C(=O)NCCCCN3CCC(c4ccc5c(c4OCC(N)=O)CCCC5)CC3)cc2)cc1
- Inhibition [1]: 87%
- Inhibition [2]: 23%
- Inhibition [3]: 21%

SMILES: Nc1cc(-c2cccc(Cl)c2)nn1-c1ccnc2cc(Cl)ccc12
- Inhibition [1]: 99%
- Inhibition [2]: 33%
- Inhibition [3]: 0%

SMILES: O=C(Nc1ccc(OC2CCN(Cc3ccc(F)cc3)CC2)c(Cl)c1)c1ccco1.O=C(O)C(F)(F)F
- Inhibition [1]: 95%
- Inhibition [2]: 95%
- Inhibition [3]: 2%

SMILES: Cl.c1ccc(CN2CCN(CCNc3c4ccccc4nc4ccccc34)CC2)cc1
- Inhibition [1]: 100%
- Inhibition [2]: 97%
- Inhibition [3]: 44%

SMILES: CCOC(=O)C(NC(=O)c1ccc([N+](=O)[O-])o1)C(C)C (stereo unspecified)
- Inhibition [1]: 87%
- Inhibition [2]: 8%
- Inhibition [3]: 0%

SMILES: O=C(Nc1ccc2ccccc2c1)N(CCCn1ccnc1)Cc1csc(-c2ccc(CNCc3ccccc3)cc2)n1.O=C(O)C(F)(F)F
- Inhibition [1]: 99%
- Inhibition [2]: 53%
- Inhibition [3]: 10%

SMILES: CN1CCN(c2nsc3ccc(-c4ccc(NC(=O)Nc5cc(C(F)(F)F)ccc5F)cc4)cc23)CC1.O=C(O)C(F)(F)F
- Inhibition [1]: 99%
- Inhibition [2]: 64%
- Inhibition [3]: 100%

SMILES: COc1ccc2ncc(F)c(CCN3CC[C@@H](CNCc4cc5c(cn4)OCS5)C3)c2n1.Cl
- Inhibition [1]: 98%
- Inhibition [2]: 29%
- Inhibition [3]: 3%

SMILES: CCSc1ccccc1COc1c(C)nc(N)nc1N.Cl
- Inhibition [1]: 93%
- Inhibition [2]: 4%
- Inhibition [3]: 54%

SMILES: Cc1ccc(CCOCCCCCNCC(O)c2cc(Cl)c(N)c(Cl)c2)cc1 (stereo unspecified)
- Inhibition [1]: 99%
- Inhibition [2]: 98%
- Inhibition [3]: 10%

From ChEMBL document CHEMBL1157539, “Thousands of chemical starting points for antimalarial lead identification” (Nature, 2010)
